Data as given in PubChem BioAssay (NCI).
This is part of a sample that, as a whole, favours compounds with a hit. Of some 83,000 tested, about 20% had one in any assay.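 For each line, cells grew in 96-well plates with the test compound present at a single concentration for 48 hours.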 Unmarked numbers belong to inactive results. The source made the active and inactive calls. The calls were made as follows: active = growth percent below 10; inactive = the rest.

Assays:
Experiment in all cases: NCI-60 one-dose screen, 48 h (100 = growth as untreated, 0 = no growth, -100 = all killed)
Details in all cases: 10 µM unless noted
NCI-H23 lung = tested on: NCI-H23 lung
NCI-H226 lung = tested on: NCI-H226 lung
NCI-H322M lung = tested on: NCI-H322M lung
HOP-62 NSCLC = tested on: HOP-62 NSCLC
NCI-H460 lung = tested on: NCI-H460 lung
HOP-92 NSCLC = tested on: HOP-92 NSCLC
NCI-H522 lung = tested on: NCI-H522 lung
A549/ATCC NSCLC = tested on: A549/ATCC NSCLC
786-0 renal = tested on: 786-0 renal
COLO 205 colon = tested on: COLO 205 colon

SMILES | growth (NCI-H23 lung) | growth (NCI-H226 lung) | growth (NCI-H322M lung) | growth (HOP-62 NSCLC) | growth (NCI-H460 lung) | growth (HOP-92 NSCLC) | growth (NCI-H522 lung) | growth (A549/ATCC NSCLC) | growth (786-0 renal) | growth (COLO 205 colon)
COC(=O)c1nc(-c2ccccc2)oc1S(=O)(=O)N1CCCC(C)C1 (stereo not given) | 87.8% | 90.6% | 90.2% | 107% | 102% | 72.7% | 28.6% | 96.8% | 59.1% | 67.7%
COc1ccc(-c2cc(-c3cc(OC)ccc3OC)nc(SCC(C)=O)c2C#N)cc1 | 76.1% | 83.4% | 97.6% | 75.5% | 78.8% | 38.2% | 54.9% | 49.4% | 75% | 78.2%
Cc1cc2oc(/C=C/c3ccccc3)cc(=O)c2c(C)c1Cl | 88.8% | 103% | 110% | 103% | 105% | 97% | 93.8% | 91.6% | 93.2% | 104%
C/C(Cc1ccc(Cl)cc1)=C(\c1ccc(OCCN2CCCCCC2)cc1)c1ccc(OC(=O)c2ccccc2)cc1 | 46.8% | 86.2% | 70% | 81% | 3.3% (active) | -4.45% (active) | 62.4% | 54.3% | 12% | 44.7%
CCN(CC)CCN1C(=O)c2c(c3c4ccccc4[nH]c3c3ccc4ccccc4c23)C1=O | -67.8% (active) | 87.5% | 87% | 55.3% | 16.3% | 66.2% | 67.8% | -60.9% (active) | -96.7% (active) | 78.7%
COc1ccc2c(c1)CC[C@@H]1[C@@H]2CC[C@]2(C)C3C(=CC(COC(C)=O)C4C(=O)N(c5ccc(Cl)cc5)C(=O)C43)C[C@@H]12 (stereo not given in full) | 91.8% | 97.3% | 107% | 98.4% | 110% | 90.7% | 89.9% | 110% | 111% | 118%
O=C(Nc1nc(Cl)nc(Nc2ccc(N3CCOCC3=O)cc2)n1)c1ccc(Cl)s1 | 88.1% | 86.4% | 97.8% | 97.6% | 99.9% | 80.2% | 81.1% | 77.3% | 108% | 97.3%
Nc1ccc(-c2ccncc2)cc1NC(=O)N1CCCC1 | 102% | 98.1% | 92% | 86.5% | 100% | 104% | 57.4% | 87.7% | 96.8% | 105%
Cc1ccc(S(=O)(=O)OCC#CCOS(=O)(=O)c2ccc(C)cc2)cc1 | 59.3% | 84.3% | 93.9% | -12.9% (active) | 13.4% | 40.2% | -65.4% (active) | 17.1% | 74.5% | 52.6%
CNC(=O)c1cc(Oc2ccc3c(c2)sc2nc(-c4ccc(Cl)c(C(F)(F)F)c4)cn23)ccn1 | 53% | 52.6% | 88.5% | 75.9% | 51.3% | 73.1% | 42.6% | 61% | 68.6% | 58.4%
CS(=O)(=O)Nc1cc(-c2ccc3ncnc(Nc4ccc5c(cnn5Cc5ccncc5)c4)c3c2)cnc1Cl | 62.2% | 92% | 76% | 43.9% | 97.2% | -7.79% (active) | 46.4% | 86% | 66.3% | 89.2%
COc1cc(/C=C/C(=O)N2CCN(C(=O)c3cc(OC)c(OC)c(OC)c3)CC2)ccc1OCCCOc1cc2c(cc1OC)C(=O)N1CCC[C@H]1C=N2 | -13.6% (active) | -8.72% (active) | -5.89% (active) | 9.35% (active) | 6.44% (active) | -37.1% (active) | -54.5% (active) | 12.7% | 11.7% | -63.4% (active)
CC(=O)Nc1sc2c(c1-c1nc3ccccc3s1)CNC2 | 24.9% | 26% | 14.5% | 18.6% | 8.68% (active) | 0.851% (active) | -12.5% (active) | 14.1% | 28.4% | 8.21% (active)
Cc1nc(N/N=C/c2cn(-c3ccccc3)nc2-c2cc3ccccc3oc2=O)sc1N=Nc1ccccc1 | 93.7% | 95.4% | 104% | 66% | 99.7% | 97.1% | 66.2% | 96.6% | 97.3% | 105%
Cc1ccc(OCCOCCOCCOc2ccc(C)n(O)c2=S)c(=S)n1O | 44.9% | 29% | 40.6% | 30.3% | 17.3% | 81.1% | 22.5% | 29.9% | 40.9% | 7.96% (active)
COc1ccc(C(=O)Nc2ncc(Cc3ccc(Cl)cc3)s2)cc1 | 30.5% | 41.7% | 35.7% | 21.2% | 5.09% (active) | 41.4% | -16.3% (active) | 17.7% | 17.6% | -2.86% (active)
c1cc(OCCN2CCCCCC2)ccc1CNc1ccc2nc(CCC3CCCCC3)[nH]c2c1 | 82.6% | 60.8% | 81.7% | 60.5% | 68.3% | 23.3% | 68.5% | 70.8% | 54.2% | -48% (active)
O=C(NCCNC(c1ccccc1)C(NCCNC(=O)c1ccccc1)c1ccccc1)c1ccccc1 (stereo not given) | 83.3% | 100% | 95.7% | 104% | 59.6% | 84.8% | 69.4% | 106% | 106% | 106%
